Assay [1] deals with Steroid hormone receptor ERR1 (Homo sapiens) (UniProt P11474). Briefly: ATG_ERRa_TRANS: Attagene TRANS-FACTORIAL HepG2 Assay for human Estrogen-Related Receptor alpha (ERRa) (AID 2282971; active = hit-call score of the fitted dose curve at least 0.9, where 1 is the maximum). The note with it: HepG2 Attagene TRANS reporter, ERRa transactivation. In a few lines: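 Reporter transcript induction was quantified by RT-PCR and capillary electrophoresis of FAM-labelled, HpaI-cut products after 24 h treatment of HepG2 cells carrying transiently transfected GAL4-UAS reporter units and an exogenous ERRa-Gal4 fusion; activity scored as increase over DMSO.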

The target of assay [2] is Estrogen-related receptor gamma (Homo sapiens) (UniProt P62508). Briefly: ATG_ERRg_TRANS: Attagene TRANS-FACTORIAL HepG2 Assay for human Estrogen-Related Receptor gamma (ERRg) (AID 2282977; active = hit-call score of the fitted dose curve at least 0.9, where 1 is the maximum;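 also: hits increase reporter signal over DMSO so potencies reflect activators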). Particulars: HepG2 Attagene TRANS reporter, ERRg transactivation. In a few lines: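 Exogenous NR-Gal4 chimera activity measured as reporter transcript induction after 24 h in transiently transfected HepG2 cells. RNA reverse-transcribed, PCR-amplified, 6-FAM-labelled and resolved by capillary electrophoresis; increase over DMSO baseline.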

Assay [3] can be described thus: CCTE_Harrill_HTTr_CellCount_MCF7: CCTE's Cell Proliferation Assessment for the High-Throughput Transcriptomics (HTTr) Platform, Harrill Lab (AID 2284012; active = hit-call score of the fitted dose curve at least 0.9, where 1 is the maximum;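 also: cells exposed to compound for six hours; intended direction is loss of nuclei count meaning fewer cells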). In a few lines:
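Cell count from high-content imaging of Hoechst-labeled nuclei serves as viability/growth readout. Chemicals were applied to MCF-7 cells in eight concentrations for six hours, with fitting in both directions relative to DMSO.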

Assay [4] deals with Nuclear receptor subfamily 4 group A member 2 (Homo sapiens) (UniProt P43354). Briefly: ATG_NURR1_TRANS: Attagene TRANS-FACTORIAL HepG2 Assay for human Nuclear Receptor Related Protein 1 (NURR1) (AID 2282985; active = hit-call score of the fitted dose curve at least 0.9, where 1 is the maximum). The note with it: HepG2 Attagene TRANS reporter, mRNA readout. In a few lines:
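Reporter transcript induction, measured by RT-PCR with fluorescent labelling, HpaI digestion and capillary electrophoresis, after 24 hr dosing of human HepG2 cells transiently expressing an exogenous NR-Gal4 fusion with GAL4-UAS-driven reporters; DMSO as baseline.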

Read-out in assay [5]: Pselectin, SELP (gene 6403)
Briefly: BSK_4H_Pselectin: BioMAP Diversity Plus: 4H Assay for Pselectin Biomarker Activity (AID 2283026). Particulars: primary human endothelial cells (HUVEC); actives raise or lower the signal. The procedure, abridged: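 ELISA of surface P-selectin on HUVEC, 24 h after dosing, with parallel SRB staining (0.1% after 10% TCA fixation, 560 nm) for overt cytotoxicity. Activity fitted in both directions relative to DMSO.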

Read-out in assay [6]: Macrophage colony-stimulating factor (MCSF), CSF1 (gene 1435)
Briefly: BSK_CASM3C_MCSF: BioMAP Diversity Plus: CASM3C Assay for Macrophage colony-stimulating factor (MCSF) Biomarker Activity (AID 2283044).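 Also: M-CSF protein amount quantified by ELISA after 24 h exposure.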 The note with it: primary human coronary artery smooth muscle cells; actives raise or lower the signal.

Read-out in assay [7]: Low-density lipoprotein receptor (LDLR), LDLR (gene 3949)
Briefly: BSK_CASM3C_LDLR: BioMAP Diversity Plus: CASM3C Assay for Low-density lipoprotein receptor (LDLR) Biomarker Activity (AID 2283045).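 Also: LDLR protein level on the cell surface quantified by ELISA.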 The note with it: primary human coronary artery smooth muscle cells; actives raise or lower the signal.

Read-out in assay [8]: serum amyloid A (SAA), SAA1 (gene 6288)
Briefly: BSK_CASM3C_SAA: BioMAP Diversity Plus: CASM3C Assay for serum amyloid A (SAA) Biomarker Activity (AID 2283049).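 Also: SAA protein level quantified by ELISA.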 The note with it: primary human coronary artery smooth muscle cells; actives raise or lower the signal.

Read-out in assay [9]: Interferon-gamma inducible Protein 10 (IP10), CXCL10 (gene 3627)
Briefly: BSK_hDFCGF_IP10: BioMAP Diversity Plus: hDFCGF Assay for Interferon-gamma inducible Protein 10 (IP10) Biomarker Activity (AID 2283053). The note with it: primary human foreskin fibroblasts; actives raise or lower the signal. The procedure, abridged:
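ELISA quantification of IP-10 after a 24 h chemical exposure of human dermal foreskin fibroblast primary cultures. Both increases and decreases versus DMSO fitted.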

Read-out in assay [10]: Vascular cell adhesion molecule 1 (VCAM1), VCAM1 (gene 7412)
Briefly: BSK_CASM3C_VCAM1: BioMAP Diversity Plus: CASM3C Assay for Vascular cell adhesion molecule 1 (VCAM1) Biomarker Activity (AID 2283055).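 Also: VCAM-1 protein level quantified by ELISA on the cells.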 Particulars: primary human coronary artery smooth muscle cells; actives raise or lower the signal.

Read-out in assay [11]: Macrophage colony-stimulating factor (MCSF), CSF1 (gene 1435)
Briefly: BSK_hDFCGF_MCSF: BioMAP Diversity Plus: hDFCGF Assay for Macrophage colony-stimulating factor (MCSF) Biomarker Activity (AID 2283060). Particulars: AC50: primary human foreskin fibroblasts, actives raise or lower the signal unless noted; outcome: primary human foreskin fibroblasts, actives raise or lower the signal unless noted. In a few lines: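 Primary human foreskin fibroblasts dosed with chemical; 24 h later, M-CSF quantified by ELISA; curves fitted in both directions vs DMSO negative control.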

Read-out in assay [12]: Monokine induced gamma interferon (MIG), CXCL9 (gene 4283)
Briefly: BSK_hDFCGF_MIG: BioMAP Diversity Plus: hDFCGF Assay for Monokine induced gamma interferon (MIG) Biomarker Activity (AID 2283063). Particulars: primary human foreskin fibroblasts; actives raise or lower the signal. In a few lines:
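Chemicals were added to primary human foreskin fibroblast cultures, which were sampled 24 h later. MIG levels were then quantified by ELISA and responses fitted in both directions relative to DMSO.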

For assay [13], the target named is Retinoic acid receptor RXR-alpha (Homo sapiens) (UniProt P19793). Briefly: OT_NURR1_NURR1RXRa_1440: Odyssey Thera (OT) 24-hour HEK293T Protein Complementation Assay for Nurr1/retinoid X receptor (RXR) (AID 2283386; active = hit-call score of the fitted dose curve at least 0.9, where 1 is the maximum). The procedure, abridged: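 Gain in fluorescence, fitted relative to DMSO, reflects Nurr1–RXRα association in HEK293T cells after 24 h dosing. Bait and prey are each linked to a reporter-protein fragment that reassembles on interaction.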

Assay [14] can be described thus: ATG_ERE_CIS: Attagene CIS-FACTORIAL HepG2 Assay for Estrogen Response Element (ERE) (AID 2282940). Particulars: HepG2 ERE cis-reporter, Attagene RNA transcript; actives raise or lower the signal. The procedure, abridged:
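Cells used were human hepatoma HepG2, transfected with multiple reporter transcription units under cis-regulatory promoters. Reporter mRNA, read 24 h post-dosing via fluorescent RT-PCR products on capillary electrophoresis, was fitted bidirectionally relative to DMSO.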

Assay [15] deals with Estrogen receptor beta (Homo sapiens) (UniProt Q92731). Briefly: OT_ER_ERbERb_0480: Odyssey Thera (OT) 8-hour HEK293T Protein-Complementation Assay for Estrogen Receptor-beta/-beta Homodimer (AID 2283357; active = hit-call score of the fitted dose curve at least 0.9, where 1 is the maximum;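 also: active means signal gain over DMSO baseline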). The procedure, abridged: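 ER-beta LBD homodimer PCA stably expressed in HEK293T; 8 h compound exposure, then formaldehyde fixation and Draq5 staining. Gain in nuclear/cytoplasmic fluorescence intensity versus DMSO vehicle, read on laser scanning cytometer.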

Assay [16] shares this target. Briefly: OT_ER_ERbERb_1440: Odyssey Thera (OT) 24-hour HEK293T Protein-Complementation Assay for Estrogen Receptor-beta/-beta Homodimer (AID 2283380; active = hit-call score of the fitted dose curve at least 0.9, where 1 is the maximum;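 also: scored as signal increase over DMSO baseline for both agonists and antagonists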). The procedure, abridged:
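Fluorescence increase, nuclear for agonists or whole-cell for antagonists, relative to DMSO vehicle, quantified by laser scanning cytometer after fixation and Draq5 staining. Readout from 24 h treatment of HEK293T cells carrying complementation-paired ER beta LBD (aa 310-547).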

A short description of assay [17]: ACEA_AR_agonist_AUC_viability: ACEA Biosciences xCELLigence Real-Time Cell Analysis on Androgen Receptor Agonism for Viability (AID 2283775; active = hit-call score of the fitted dose curve at least 0.9, where 1 is the maximum). The procedure, abridged: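 22Rv1 cells; impedance growth kinetics; 8-pt 1:4 dilutions from 100 uM top final, ≤0.5% DMSO; n = 2; 80 h read; AUC viability, loss-of-signal vs DMSO.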
The nature of assay [18]: ACEA_AR_antagonist_AUC_viability: ACEA Biosciences xCELLigence Real-Time Cell Analysis on Androgen Receptor Antagonism for Viability (AID 2283776; active = hit-call score of the fitted dose curve at least 0.9, where 1 is the maximum;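 also: 22Rv1 human prostate cancer cells growing on impedance electrode plates; area under impedance growth curve at 80 h after dosing as viability; hits lower the growth signal relative to DMSO meaning cytotoxicity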). In a few lines:
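Real-time electrical impedance tracks 22Rv1 proliferation after continuous compound exposure (top 100 uM final, 1:4 steps, 8 concentrations). The 80 h area-under-curve serves as the cytotoxicity readout relative to DMSO.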

The target in assay [19] is Aryl hydrocarbon receptor (Homo sapiens) (UniProt P35869). Briefly: ATG_Ahr_CIS: Attagene CIS-FACTORIAL HepG2 Assay for human Aryl Hydrocarbon Receptor (Ahr) (AID 2282930). Particulars: HepG2 AhR cis-factorial reporter transcription; actives raise or lower the signal. In a few lines: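 Transient MRTU transfection of HepG2 → 24 h compound exposure → total RNA, oligo(dT) RT → PCR, 6-FAM extension, HpaI cut → CE fluorescence. DMSO = baseline; bidirectional curve fit.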

Assay [20] deals with human Retinoic Acid Receptor gamma (RARg), RARG (gene 5916) (UniProt P13631). Briefly: ATG_RARg_TRANS: Attagene TRANS-FACTORIAL HepG2 Assay for human Retinoic Acid Receptor gamma (RARg) (AID 2283009; active = hit-call score of the fitted dose curve at least 0.9, where 1 is the maximum;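 as to AC50: AC50 is for reporter induction above DMSO meaning RARg activation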). In a few lines: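 Transactivation of exogenous RARg-Gal4 fusion measured as reporter transcript induction after 24 h in transfected HepG2 cells. RNA reverse-transcribed, amplified, fluorescently labeled and resolved by capillary electrophoresis; increase relative to DMSO.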

Each structure is given as a SMILES string. Results filed as inconclusive are left out. More than one record can exist for a structure, and the calls need not agree. Active and inactive are the calls of the source. The calls were made as follows, unless noted: active = hit-call score of the fitted dose curve at least 0.9, where 1 is the maximum; inactive = score below 0.9.

Steroid hormone receptor ERR1 (Homo sapiens), sequence (P11474 whole entry, looked up, the tested form may be a part): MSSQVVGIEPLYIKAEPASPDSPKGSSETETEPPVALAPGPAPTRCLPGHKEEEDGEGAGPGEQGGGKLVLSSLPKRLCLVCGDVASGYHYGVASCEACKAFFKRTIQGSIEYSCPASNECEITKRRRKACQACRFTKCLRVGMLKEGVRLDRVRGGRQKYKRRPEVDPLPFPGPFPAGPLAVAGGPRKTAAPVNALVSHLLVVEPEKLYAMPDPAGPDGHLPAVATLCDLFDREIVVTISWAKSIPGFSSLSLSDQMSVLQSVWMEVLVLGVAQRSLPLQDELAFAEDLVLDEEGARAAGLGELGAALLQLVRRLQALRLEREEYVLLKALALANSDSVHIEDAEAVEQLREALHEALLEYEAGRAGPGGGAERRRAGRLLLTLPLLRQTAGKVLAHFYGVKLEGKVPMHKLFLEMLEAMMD
Retinoic acid receptor RXR-alpha (Homo sapiens), sequence (P19793 whole entry, looked up, the tested form may be a part): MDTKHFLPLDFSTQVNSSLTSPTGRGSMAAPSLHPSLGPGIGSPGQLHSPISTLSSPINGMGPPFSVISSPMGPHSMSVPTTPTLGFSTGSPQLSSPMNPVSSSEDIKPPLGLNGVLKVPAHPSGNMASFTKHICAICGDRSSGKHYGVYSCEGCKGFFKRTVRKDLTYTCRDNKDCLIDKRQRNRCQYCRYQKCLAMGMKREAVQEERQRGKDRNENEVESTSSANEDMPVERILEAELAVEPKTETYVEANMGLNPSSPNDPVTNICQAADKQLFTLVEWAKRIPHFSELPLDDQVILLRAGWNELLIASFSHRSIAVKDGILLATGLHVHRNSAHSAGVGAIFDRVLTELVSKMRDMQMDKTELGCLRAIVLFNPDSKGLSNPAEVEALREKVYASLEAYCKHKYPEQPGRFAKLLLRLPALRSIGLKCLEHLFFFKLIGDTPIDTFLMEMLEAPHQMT
Aryl hydrocarbon receptor (Homo sapiens), sequence (P35869 whole entry, looked up): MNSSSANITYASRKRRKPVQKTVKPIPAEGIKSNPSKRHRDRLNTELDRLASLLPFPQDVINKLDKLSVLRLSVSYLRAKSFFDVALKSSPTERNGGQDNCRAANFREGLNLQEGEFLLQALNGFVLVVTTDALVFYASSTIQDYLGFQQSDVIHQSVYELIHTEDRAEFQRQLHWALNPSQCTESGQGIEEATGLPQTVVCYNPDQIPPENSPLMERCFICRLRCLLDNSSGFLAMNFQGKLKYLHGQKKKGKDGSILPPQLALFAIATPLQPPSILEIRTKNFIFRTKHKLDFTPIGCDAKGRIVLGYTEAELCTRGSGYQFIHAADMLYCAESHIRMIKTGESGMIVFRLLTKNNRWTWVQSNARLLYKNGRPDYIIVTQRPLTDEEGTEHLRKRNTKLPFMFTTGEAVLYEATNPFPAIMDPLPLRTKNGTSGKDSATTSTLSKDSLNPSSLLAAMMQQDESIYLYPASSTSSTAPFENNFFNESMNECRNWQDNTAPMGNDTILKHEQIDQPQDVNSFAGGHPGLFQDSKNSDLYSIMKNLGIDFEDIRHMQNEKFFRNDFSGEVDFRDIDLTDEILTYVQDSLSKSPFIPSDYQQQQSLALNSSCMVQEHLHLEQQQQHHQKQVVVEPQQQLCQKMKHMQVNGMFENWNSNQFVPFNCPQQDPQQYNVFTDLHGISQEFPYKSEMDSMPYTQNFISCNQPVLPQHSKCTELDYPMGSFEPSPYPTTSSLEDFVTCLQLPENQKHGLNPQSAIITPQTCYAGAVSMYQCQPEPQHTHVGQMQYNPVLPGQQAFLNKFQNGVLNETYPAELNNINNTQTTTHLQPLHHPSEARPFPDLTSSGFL
Estrogen-related receptor gamma (Homo sapiens), sequence (P62508 whole entry, looked up, the tested form may be a part): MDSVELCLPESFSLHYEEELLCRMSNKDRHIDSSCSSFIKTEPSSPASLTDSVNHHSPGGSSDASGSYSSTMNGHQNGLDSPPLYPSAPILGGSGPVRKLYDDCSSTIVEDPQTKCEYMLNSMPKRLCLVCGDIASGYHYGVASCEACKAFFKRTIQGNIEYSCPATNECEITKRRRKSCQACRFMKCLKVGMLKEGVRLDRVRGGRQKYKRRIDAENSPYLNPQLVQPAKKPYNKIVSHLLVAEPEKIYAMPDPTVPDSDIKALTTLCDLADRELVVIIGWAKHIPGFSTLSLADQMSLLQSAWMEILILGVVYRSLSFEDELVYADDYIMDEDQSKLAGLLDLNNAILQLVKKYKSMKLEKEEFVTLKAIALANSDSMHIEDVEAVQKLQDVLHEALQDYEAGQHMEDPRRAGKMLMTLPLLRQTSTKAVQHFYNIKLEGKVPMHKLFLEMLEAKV
Estrogen receptor beta (Homo sapiens), sequence (Q92731 whole entry, looked up, the tested form may be a part): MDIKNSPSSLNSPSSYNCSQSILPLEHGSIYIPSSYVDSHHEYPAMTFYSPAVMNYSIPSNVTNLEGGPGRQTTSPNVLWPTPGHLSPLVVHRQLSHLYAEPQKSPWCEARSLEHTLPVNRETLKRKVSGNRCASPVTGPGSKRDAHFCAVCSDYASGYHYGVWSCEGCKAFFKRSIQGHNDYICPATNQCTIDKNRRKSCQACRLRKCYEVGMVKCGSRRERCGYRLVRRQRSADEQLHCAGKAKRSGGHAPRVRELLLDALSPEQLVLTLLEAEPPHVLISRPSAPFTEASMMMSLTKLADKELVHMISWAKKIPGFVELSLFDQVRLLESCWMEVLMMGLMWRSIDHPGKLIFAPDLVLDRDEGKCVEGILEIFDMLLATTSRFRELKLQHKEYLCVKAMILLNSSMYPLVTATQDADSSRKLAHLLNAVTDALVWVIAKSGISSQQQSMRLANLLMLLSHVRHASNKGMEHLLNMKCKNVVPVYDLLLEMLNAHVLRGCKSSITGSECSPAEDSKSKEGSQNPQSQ
Nuclear receptor subfamily 4 group A member 2 (Homo sapiens), sequence (P43354 whole entry, looked up, the tested form may be a part): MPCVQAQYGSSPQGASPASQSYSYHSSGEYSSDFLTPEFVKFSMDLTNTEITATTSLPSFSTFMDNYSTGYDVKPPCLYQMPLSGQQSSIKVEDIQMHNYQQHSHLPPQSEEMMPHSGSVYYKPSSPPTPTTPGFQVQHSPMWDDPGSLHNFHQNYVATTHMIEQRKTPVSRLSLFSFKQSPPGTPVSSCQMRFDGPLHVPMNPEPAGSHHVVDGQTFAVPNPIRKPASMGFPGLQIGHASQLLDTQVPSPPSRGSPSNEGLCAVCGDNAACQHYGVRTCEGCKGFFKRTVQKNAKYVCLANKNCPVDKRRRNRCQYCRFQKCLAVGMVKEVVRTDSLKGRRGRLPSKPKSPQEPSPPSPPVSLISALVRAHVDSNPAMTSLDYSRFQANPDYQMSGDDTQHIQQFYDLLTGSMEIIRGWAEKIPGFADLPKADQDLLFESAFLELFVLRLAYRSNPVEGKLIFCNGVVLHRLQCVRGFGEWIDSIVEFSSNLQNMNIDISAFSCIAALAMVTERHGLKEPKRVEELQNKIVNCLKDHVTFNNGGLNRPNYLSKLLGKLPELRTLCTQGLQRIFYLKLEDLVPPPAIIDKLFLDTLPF
human Retinoic Acid Receptor gamma (RARg), RARG (gene 5916), sequence (P13631 whole entry, looked up, the tested form may be a part): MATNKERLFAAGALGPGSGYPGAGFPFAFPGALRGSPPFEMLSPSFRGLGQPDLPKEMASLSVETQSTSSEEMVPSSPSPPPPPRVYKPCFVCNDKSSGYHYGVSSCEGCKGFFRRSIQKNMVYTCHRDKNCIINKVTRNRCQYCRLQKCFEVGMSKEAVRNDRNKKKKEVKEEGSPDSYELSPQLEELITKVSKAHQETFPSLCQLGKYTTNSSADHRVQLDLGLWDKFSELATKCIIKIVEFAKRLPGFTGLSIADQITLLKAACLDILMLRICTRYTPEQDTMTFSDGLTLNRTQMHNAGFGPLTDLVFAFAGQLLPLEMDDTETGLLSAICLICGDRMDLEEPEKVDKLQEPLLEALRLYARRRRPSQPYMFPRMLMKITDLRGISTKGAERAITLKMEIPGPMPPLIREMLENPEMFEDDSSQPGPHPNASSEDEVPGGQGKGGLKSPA

As to `NCc1ccccc1`, the result in assay [1], in assay [2] and in assay [3] was inactive.
For `CC(C)CC(=O)CC(C)CC(C)C` (stereo not drawn), the outcome in [4], in assay [7], in [8], in [9], in assay [11] and in assay [12] was inactive. The AC50 in assay [5] was 30.1 µM (active); in assay [6], 34.6 µM (active); in assay [10], 37.2 µM (active).
In the case of `CN(C)N=Nc1ccccc1`, the call in assay [1] and in [2] was inactive.
As for `CCCCCCCCCC/C=C/C1CC(=O)OC1=O` (stereo not drawn), the compound was called inactive in assay [4], in assay [5], in assay [6], in [7], in assay [8] and in assay [9]. The outcome in assay [10], in assay [11] and in [12] was inactive.
As to `CN(C)Cc1cc(C(C)(C)C)c(O)c(C(C)(C)C)c1`, the result in assay [2], in [5], in assay [6], in assay [7], in assay [8] and in [9] was inactive. Also, the result in [10] and in assay [12] was inactive. For the same compound, the AC50 is 29.1 µM (active) in assay [4]; 1.56 µM (active) in [5]; 5.92 µM (active) in [8]; 12.8 µM (active) in assay [9]; 0.15 µM (active) in [10]; 18.3 µM [setting not given] (active) in [11]. For the same compound, the AC50 in assay [12] is 20 µM (active). Also, the outcome in [11] is “inactive [setting not given]”.
Regarding `CCCCC(CC)COC(=O)CS` (stereo not drawn), the call in assay [1] and in assay [2] was inactive. Also, the AC50 in assay [13] was 16 µM (active).
As to `CC(=O)c1nccs1`, the AC50 in assay [14] is 4.94 µM (active).
With `O=C(c1ccccc1)c1ccccc1O`, the compound was classed as inactive in assay [1], in assay [2], in assay [16], in assay [17] and in assay [18]. Besides, the AC50 in assay [15] was 50 µM (active).
In the case of `Cc1ccnc(N)c1`, the compound was classed as inactive in [3].
Turning to `CC(C)n1c(/C=C/[C@@H](O)C[C@@H](O)CC(=O)O)c(-c2ccc(F)cc2)c2ccccc21`, the AC50 in [19] is 51.7 µM (active).
In the case of `CCCCCCCCCCCCCCCCCC[N+](C)(C)C`, the call in assay [14], in assay [7] and in [8] was inactive. Also, the AC50 in assay [1] was 33.8 µM (active); in assay [2], 25 µM (active); in assay [20] it was 34.4 µM (active); in assay [5] it was 1.34 µM (active); in [6], 3.45 µM (active); in assay [9], 2.67 µM (active). The AC50 is 3.73 µM (active) in assay [10], 3.11 µM (active) in assay [11] and 3.28 µM (active) in assay [12].
As to `CC/C=C\CC1=C(C)CCC1=O`, the outcome in [19] and in assay [2] was inactive.
Take `Oc1ccc(Oc2ccccc2)cc1`: the compound was classed as inactive in assay [19]. The AC50 in assay [14] was 1.54 µM (active).
Consider `Nc1ccc(S(=O)(=O)Nc2cnc3ccccc3n2)cc1`, for which the compound was classed as inactive in assay [19], in assay [4], in [15], in [16] and in [13].
With `CCCN[C@H]1CCc2nc(N)sc2C1`, in assay [19], the compound was classed as inactive.
In the case of `O=C(C(=O)c1ccccc1)c1ccccc1`, the compound was classed as inactive in assay [1], in [2], in [5], in assay [6], in assay [7] and in [8]. Besides, the result in [9], in assay [10], in assay [11] and in assay [12] was inactive.
For the compound `O=C(CC(C(=O)OC1CCCCC1)S(=O)(=O)O)OC1CCCCC1` (stereo not drawn), the compound was called inactive in [2], in assay [15], in assay [16], in assay [13], in [17] and in [18].
On to `NC(N)=Nc1nc(CSCCC(N)=NS(N)(=O)=O)cs1`, for which, in [14], the half-maximal activity concentration (AC50) is 26.1 µM (active). Moreover, the call in assay [1] and in [3] was inactive.
Regarding `O=C(O)/C=C/C(=O)O`, the compound was called inactive in assay [4], in [15], in assay [16], in [17], in assay [18] and in assay [3].
Regarding `c1ccc(CNc2ncnc3nc[nH]c23)cc1`, the compound was called inactive in assay [20], in [15], in [16], in assay [17], in [18] and in [3].
For the compound `CC1(C)S[C@@H]2[C@H](NC(=O)[C@H](N)c3ccccc3)C(=O)N2[C@H]1C(=O)O`, the result in assay [19] and in [4] was inactive.
Turning to `CC(=O)O[C@]1(C(C)=O)CC[C@H]2[C@@H]3C=C(C)C4=CC(=O)CC[C@]4(C)[C@H]3CC[C@@]21C`, in assay [3], the outcome was inactive.
Regarding `C/C=C(\C)C(=O)OCC/C=C\CC`, the result in [4] was inactive.

Values taken from PubChem BioAssay (EPA / NIEHS).
